The values that follow come from PubChem BioAssay AID2717 (Broad Institute, 2010).

About 3,200 (1.1%) of roughly 300,000 compounds were called active. Rule as the data show it: active = inhibition above about 75%; inconclusive = no clear call, values can overlap the other calls; inactive = below that; tested in HMLE shEcad cells. For the sample, actives were picked, then their nearest neighbours and some compounds at random.

The term inhibition denotes the relative decrease from the control value, in per cent.

The nature of the assay: growth suppression of cancer stem-like cells – cell-based, luminescence, primary screen (AID 2717). Particulars: cancer stem cell-like cells viability, at 7.5 µM, hits give high values.
In the case of `O=C(CC1SC(N2CCOCC2)=NC1=O)Nc1ccccc1F` (configuration not stated), the inhibition was -28.9% (inactive).

`CC(C)C(NC(=O)c1c(F)cccc1F)C(=O)NNC(=O)c1ccccc1` (configuration not stated): the inhibition is -4.36% (inactive). The result for `CC(C)N(C(=O)c1ccc(-c2ccccc2F)cc1)C(C)C` reads -3.5% (inactive); that for `CC(=O)Nc1ccc(Nc2c3ccccc3nc3ccccc23)cc1`, 85.3% (active). The result for `CCc1cc2c(N3CCN(c4nnc(CC)s4)CC3)ncnc2s1` reads 1.61% (inactive). The result for `Cc1cc(C)cc(NS(=O)(=O)c2ccc(F)cc2)c1` reads -6.47% (inactive); that for `CN(c1ccccc1)S(=O)(=O)c1cc(C(=O)N2CCN(c3ncccn3)CC2)ccc1Cl`, 3.3% (inactive); that for `CCCCCCc1ccc(O)cc1O`, -10.2% (inactive).

Consider `Cc1ccc(NC(=S)NC(NC(=O)Cc2cccc3ccccc23)C(Cl)(Cl)Cl)cc1` (configuration not stated), for which the inhibition was 192% (active). As for `CCOc1ccc(Br)cc1S(=O)(=O)Nc1ccc(S(=O)(=O)Nc2cc(C)on2)cc1`, the inhibition was -12.8% (inactive).

As to `Cc1ccc(NNC(=O)c2c(F)cccc2Cl)cc1Cl`, the inhibition is -4.9% (inactive). For `O=C(Nc1cc(S(=O)(=O)N2CCCCC2)ccc1Cl)C1COc2ccccc2O1` (configuration not stated) the value was -13.5% (inactive); for `CC(C)c1ccc(NC(=S)NNc2ccc(Cl)c(C(=O)O)c2)cc1`, -18.1% (inactive). Consider `O=C(O)c1cccc(S(=O)(=O)Nc2ccc(O)cc2Sc2nc3ccccc3s2)c1`, for which the inhibition is -15.7% (inactive). For `Cc1cc(C)nc(S/C=C/C(=O)c2ccccc2)n1` the value was 49.1% (inactive). The result for `CCOC(=O)c1cnc(-n2nc(C)cc2C)nc1NNc1cc(C)nc(-c2ccccc2)n1` reads 101% (active); that for `CCN1/C(=C/c2ccc3ccc(C)cc3[n+]2CC)Sc2ccccc21`, 17.6% (inactive).

Regarding `COc1ccc(-c2csc(-c3cccs3)n2)cc1OC`, the inhibition is 11.3% (inactive).

Turning to `Cc1cc(Cl)ccc1NNC(=O)c1snnc1C`, the inhibition is 75.1% (active). The result for `Cc1cc(C)c(S(=O)(=O)N2CCC(C(=O)OCc3c(C)noc3C)CC2)c(C)c1` reads 1.55% (inactive); that for `COc1cc(OC)cc(C(=O)NNC(=O)Cc2cccs2)c1`, -7.32% (inactive). The result for `Cc1ccc(OCCC(=O)Nc2ccc(S(=O)(=O)Nc3nccs3)cc2)cc1` reads -5.72% (inactive). The result for `O=C(COC(=O)c1cccs1)Nc1ccccc1Cl` reads -12.7% (inactive); that for `Oc1ccc(CN2CCN(c3ncccn3)CC2)cc1`, -8.35% (inactive).

`COc1ccc2sc(-c3ccc(N(C)C)cc3)c(-c3ccc4cc[nH]c4c3)c2c1`: the inhibition is 83.3% (active).

As for `Oc1ccc(N2CCN(C(=S)NCc3ccccc3)CC2)cc1`, the inhibition is 76.5% (active).

As to `Cc1ccc(C)c(NC(=O)CN(C)C(=O)COc2ccc3ccccc3c2)c1`, the inhibition is -11.2% (inactive). `CC(=O)c1cccc(OCC(=O)OCC(=O)Nc2cc(S(=O)(=O)N3CCCCC3)ccc2C)c1`: the inhibition is 2.55% (inactive).

In the case of `COc1cccc(OCC(=O)Nc2ccccc2C(N)=O)c1`, the inhibition was -7.15% (inactive). For `CC(C)c1ccc(Cc2nnc(NCCCO)[nH]c2=O)cc1` the value was 13.6% (inactive).

On to `C=CCCC(=O)Nc1nc(C)c(-c2csc(Nc3ccc(Cl)cc3)n2)s1`, for which the inhibition was 99% (active).

As to `COC(=O)Cc1ccc(Oc2ncc(C(F)(F)F)cc2Cl)cc1`, the inhibition was -10.7% (inactive). The result for `CC(C)(c1ccccc1)c1ccc(OCCN2CCCC2)cc1` reads 91.2% (active); that for `CCCCC(=O)Nc1ccc(C(=O)Nc2cc(C(F)(F)F)ccc2Cl)cc1`, 5.17% (inactive); that for `COc1ccc2[nH]cc(/C=C(/C#N)S(=O)(=O)c3ccccc3)c2c1`, 12.3% (inactive). The result for `O=C(OCC(=O)N1CCCCCC1)c1ccc(Br)c(S(=O)(=O)N2CCOCC2)c1` reads -10.2% (inactive).

`COc1ccc(NC(=O)CNc2cc(S(=O)(=O)N3CCOCC3)ccc2N2CCOCC2)c(OC)c1`: the inhibition is 6.36% (inactive). For `CCOc1cccc(/C=C/c2ccc3ccccc3n2)c1OC(C)=O` the value was 64.6% (inactive). For `Cc1cccc(N=C2NN=C(c3c[nH]c4ccccc34)CS2)c1` the value was 80% (active); for `CC(C)(C)OC(=O)CNC(=O)c1[nH]cnc1C(=O)N[C@@H](CCCCN)C(=O)OC(C)(C)C`, -4.68% (inactive); for `CN1CCN(C(=O)c2ccc(-c3ccc(Br)cc3)o2)CC1`, 44% (inactive).

On to `Cc1nc2ccccc2nc1N/N=C/c1ccc(O)cc1O`, for which the inhibition was 63.2% (inactive). The result for `O=C(c1ccccc1)N1N=C(c2ccccc2O)CC1c1ccc(Br)cc1` (configuration not stated) reads 8.94% (inactive); that for `CC(=O)N1CCN(CC(=O)Nc2ccc(SC(F)F)cc2)CC1`, 5.6% (inactive); that for `O=C(COC(=O)CSc1ccccc1)Nc1ccc(F)cc1F`, -0.0328% (inactive). For `COc1cc(C#Cc2ccc3cc(CCCO)oc(=O)c3c2)cc(OC)c1` the value was 11.5% (inactive); for `Cc1cc(C)cc(OCC(=O)OCC(=O)NC2CCCC2)c1`, 7.95% (inactive); for `O=C(COC(=O)c1ccc(O)cc1O)c1ccc2c(c1)OCCO2`, 8.44% (inactive).

On to `COc1ccc(S(=O)(=O)N2CCCCCC2)cc1NC(=O)Cc1ccc(OC)c(OC)c1`, for which the inhibition is -7.41% (inactive). The result for `Cc1ccc(CC(=O)Nc2ccc(S(=O)(=O)N3CCOCC3)cc2)cc1C` reads 6.62% (inactive); that for `O=S(=O)([N-]c1nc2ccccc2nc1-[n+]1ccc(Cc2ccccc2)cc1)c1ccc(Br)s1`, 98.5% (active); that for `CCCCn1c(N)c(N(CCOC)C(=O)CSCC(=O)Nc2cccc(C)c2)c(=O)[nH]c1=O`, -17.7% (inactive). As for `CCOC(=O)CCCNC(=O)COC(=O)/C=C/c1ccc2c(c1)OCO2`, the inhibition is -10.5% (inactive). Take `O=C(/C=C/Sc1ncn[nH]1)c1ccc(Cl)cc1`: the inhibition was 112% (active). For `CN(C)CCNC(=O)c1[nH]nc2c1CCc1ccccc1-2` the value was -15.5% (inactive). Regarding `CN(C)c1ccc(/C=C/C(=O)c2ccc(O)cc2)cc1[N+](=O)[O-]`, the inhibition is 26.4% (inactive). As to `COc1ccc(C)cc1NC(=O)CSc1cccc[n+]1[O-]`, the inhibition was -18.1% (inactive).
